The record followed here is PubChem BioAssay (Tox21).

A short description of test [1]: qHTS assay to test for compound auto fluorescence at 535 nm (green) in HEK293 cells (AID 720680). Background: Quantitative high-throughput screening tests each substance at several concentrations.
Test [2] is described as follows: qHTS assay to test for compound auto fluorescence at 460 nm (blue) in HEK293 cell free culture (AID 720681). The gist of the method:
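Blue fluorescence (Ex 405/Em 460 nm, triamterene-equivalent) was read immediately after pin transfer of compound or DMSO into medium (DMEM, 10% FBS) without cells.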

Test [3] in a line: qHTS assay to test for compound auto fluorescence at 535 nm (green) in HEK293 cell free culture (AID 720682). The gist of the method: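 Green-label autofluorescence (485 nm excitation, 535 nm emission) measured on compound added to cell-free culture medium (DMEM, 10% FBS). Output is expressed relative to fluorescein.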
Test [4] is described as follows: qHTS assay to test for compound auto fluorescence at 590 nm (red) in HEK293 cell free culture (AID 720683). The procedure, abridged:
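Red-channel autofluorescence of compounds in culture medium (DMEM, 10% FBS), no cells, measured at 540/590 nm. Rose Bengal sodium is the reference fluorophore for equivalence.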

Test [5] in a line: qHTS assay to test for compound auto fluorescence at 590 nm (red) in HepG2 cell free culture (AID 720684). The gist of the method:
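No cells present: MEM + 10% FBS only. Compound pinned in, red label read (540/590 nm). Activity = fluorescence equivalent to Rose Bengal sodium.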

Test [6] can be described thus: qHTS assay to test for compound auto fluorescence at 460 nm (blue) in HepG2 cell free culture (AID 720685). The gist of the method:
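Cell-free plates of MEM plus 10% FBS received 23 nL compound or DMSO vehicle; blue-channel (405/460 nm) intensity scored against triamterene as reference fluorophore.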

Test [7] can be described thus: qHTS assay to test for compound auto fluorescence at 535 nm (green) in HepG2 cell free culture (AID 720686).
A short description of test [8]: qHTS assay to test for compound auto fluorescence at 460 nm (blue) in HepG2 cells (AID 720687). The gist of the method: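 Blue-channel autofluorescence (Ex/Em 405/460 nm, triamterene-equivalent) was measured after 1 hr compound exposure at 37 C, 5% CO2. Cells were HepG2, plated overnight at 37 C in MEM plus 10% FBS.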
Test [9] is described as follows: qHTS assay to identify small molecule antagonists of the glucocorticoid receptor (GR) signaling pathway - cell viability counter screen (AID 720693). Further: nearly all actives have a fitted effect of over 55% in size.
Test [10] is described as follows: qHTS assay for identifying genotoxic compounds that show differential cytotoxicity against isogenic chicken DT40 cell lines with known DNA damage response pathways - wild type cell line (AID 743012). Further: nearly all actives have a fitted effect of over 60% in size. Further: potency means the concentration at half of the fitted maximal effect. The gist of the method:
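Viability by ATP luminescence (CellTiter-Glo, 30 min RT) after 40 h compound treatment at 37 C/5% CO2, using 300 parental DNA repair-proficient DT40 cells per well.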

A short description of test [11]: qHTS assay for identifying genotoxic compounds that show differential cytotoxicity against isogenic chicken DT40 cell lines with known DNA damage response pathways - Rev3 mutant cell line (AID 743014). Further: nearly all actives have a fitted effect of over 55% in size. Further: potency means the concentration at half of the fitted maximal effect.
Test [12] is described as follows: qHTS assay to identify small molecule antagonists of the androgen receptor (AR) signaling pathway - cell viability counter screen (AID 743033; further: nearly all actives have a fitted effect of over 45% in size).
A short description of test [13]: qHTS assay to identify small molecule antagonists of the androgen receptor (AR) signaling pathway using the MDA cell line - cell viability counter screen (AID 743041; further: nearly all actives have a fitted effect of over 45% in size). The procedure, abridged:
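Using the breast carcinoma line MDA-kb2 AR-luc, test chemicals were co-incubated with R1881 for 16 h; CellTiter-Fluor reagent, added at 15.5 h, provided a fluorescence measure of live cells.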

Test [14] in a line: qHTS assay for identifying genotoxic compounds that show differential cytotoxicity against isogenic chicken DT40 cell lines with known DNA damage response pathways - Rad54/Ku70 mutant cell line (AID 743015). Further: nearly all actives have a fitted effect of over 60% in size. Further: potency means the concentration at half of the fitted maximal effect.
Test [15] has as its target Glucocorticoid receptor (Homo sapiens) (UniProt P04150). The test can be described thus: qHTS assay to identify small molecule agonists of the glucocorticoid receptor (GR) signaling pathway (AID 720691; active means well fitted activation curve with a large enough effect in the signal ratio in the repeat runs, not every such curve was filed as active; the % refers to the signal ratio). The note with it: GR-bla HeLa, beta-lactamase reporter ratio, 18 h; activation: at 62.4 µM (top of the series). The procedure, abridged: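 Agonist-mode qHTS in HeLa cells stably expressing a glucocorticoid-response-element beta-lactamase reporter. Fluorescence intensity read with FRET substrate (2 h, room temperature) after 18 h compound treatment at 37 C.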

Test [16] has the same target. The test can be described thus: qHTS assay to identify small molecule antagonists of the glucocorticoid receptor (GR) signaling pathway (AID 720692; active means well fitted inhibition curve with a large enough effect in the signal ratio in the repeat runs, not every such curve was filed as active; the % refers to the signal ratio). The gist of the method: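 Inhibition of dexamethasone-driven (5 nM final) beta-lactamase expression was measured in GRE-reporter HeLa cells over 18 h at 37C. Fluorescence was read after 2 h with the B/G FRET substrate at room temperature.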

Test [17] has as its target Androgen receptor (Homo sapiens) (UniProt P10275). In words: qHTS assay to identify small molecule antagonists of the androgen receptor (AR) signaling pathway (AID 743035; active means well fitted inhibition curve with a large enough effect in the signal ratio in the repeat runs, not every such curve was filed as active; the % refers to the signal ratio). The gist of the method:
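Antagonist mode: AR-bla HEK293 cells co-treated with test compounds and agonist R1881 for 16 h at 37C, 5% CO2. Beta-lactamase activity read as FRET fluorescence after 2 h room-temperature substrate loading.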

For test [18] the target is unchanged. The test can be described thus: qHTS assay to identify small molecule agonists of the androgen receptor (AR) signaling pathway (AID 743036; active means well fitted activation curve with a large enough effect in the signal ratio in the repeat runs, with a control signal flat, not every such curve was filed as active; the % refers to the signal ratio). The procedure, abridged: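 AR-UAS-bla HEK293 cells, plated 4 h before dosing, were treated with compound for 16 h at 37C. beta-Lactamase reporter read after 2 h with LiveBLAzer B/G FRET substrate at room temperature.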

For test [19] the target is unchanged. In words: qHTS assay to identify small molecule agonists of the androgen receptor (AR) signaling pathway using the MDA cell line (AID 743040; further: nearly all actives have a fitted effect of over 20% in size). The gist of the method: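 Stable MMTV-luciferase reporter in MDA-kb2 cells; note the promoter carries GR as well as AR response elements. 16 h compound treatment, 37C, 0% CO2; ONE-Glo luminescence endpoint.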
The target is the same in test [20]. The test can be described thus: qHTS assay to identify small molecule antagonists of the androgen receptor (AR) signaling pathway using the MDA cell line (AID 743042; further: nearly all actives have a fitted effect of over 55% in size; further: potency means the concentration at half of the fitted maximal effect). The procedure, abridged: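 Antagonist mode: compounds plus R1881 agonist added to MDA-kb2 AR-luc cells, incubated 16 h at 37C. Luciferase reporter luminescence quantified, with multiplexed CellTiter-Fluor readout for cell viability.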

SMILES strings stand for the structures. A number with no mark means an inactive call. Records with an inconclusive call do not appear. Active and inactive are the calls of the source. Unless noted, the call rests on the fitted dose curve; in most records, active means well fitted curve in the direction sought with a large enough effect in the repeat runs; inconclusive means weak or mixed curves; inactive means no such curve, though single readings can be large; an effect the other way counts as inactive or inconclusive.
On the % scale 0 is the no-effect control and ±100 the full control effect.

Sequence of Androgen receptor (Homo sapiens) (P10275 whole entry, looked up): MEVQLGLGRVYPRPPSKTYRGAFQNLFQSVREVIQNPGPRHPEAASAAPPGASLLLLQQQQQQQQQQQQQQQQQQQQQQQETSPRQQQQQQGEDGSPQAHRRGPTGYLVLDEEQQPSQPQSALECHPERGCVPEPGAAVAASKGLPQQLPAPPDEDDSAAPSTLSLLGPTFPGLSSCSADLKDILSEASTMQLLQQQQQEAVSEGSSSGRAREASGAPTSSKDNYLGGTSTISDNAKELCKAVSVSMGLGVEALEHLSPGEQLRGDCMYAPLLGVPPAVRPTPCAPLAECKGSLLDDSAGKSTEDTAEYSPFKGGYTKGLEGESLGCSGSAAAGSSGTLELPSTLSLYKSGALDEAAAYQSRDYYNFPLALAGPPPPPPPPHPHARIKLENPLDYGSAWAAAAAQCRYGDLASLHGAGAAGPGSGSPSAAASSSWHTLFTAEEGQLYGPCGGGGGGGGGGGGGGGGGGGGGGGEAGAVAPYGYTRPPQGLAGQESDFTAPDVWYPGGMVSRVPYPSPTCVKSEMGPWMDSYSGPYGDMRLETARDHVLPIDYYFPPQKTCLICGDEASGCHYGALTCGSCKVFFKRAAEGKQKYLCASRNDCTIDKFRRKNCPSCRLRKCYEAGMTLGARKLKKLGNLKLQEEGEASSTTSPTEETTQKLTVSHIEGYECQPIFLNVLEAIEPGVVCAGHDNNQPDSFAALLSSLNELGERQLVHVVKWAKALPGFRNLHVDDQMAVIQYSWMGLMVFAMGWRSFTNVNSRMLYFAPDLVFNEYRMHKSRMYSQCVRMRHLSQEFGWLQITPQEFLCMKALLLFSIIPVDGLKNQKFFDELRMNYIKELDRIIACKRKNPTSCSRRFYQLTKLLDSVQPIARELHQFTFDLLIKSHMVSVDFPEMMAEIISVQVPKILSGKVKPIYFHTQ
Sequence of Glucocorticoid receptor (Homo sapiens) (P04150 whole entry, looked up): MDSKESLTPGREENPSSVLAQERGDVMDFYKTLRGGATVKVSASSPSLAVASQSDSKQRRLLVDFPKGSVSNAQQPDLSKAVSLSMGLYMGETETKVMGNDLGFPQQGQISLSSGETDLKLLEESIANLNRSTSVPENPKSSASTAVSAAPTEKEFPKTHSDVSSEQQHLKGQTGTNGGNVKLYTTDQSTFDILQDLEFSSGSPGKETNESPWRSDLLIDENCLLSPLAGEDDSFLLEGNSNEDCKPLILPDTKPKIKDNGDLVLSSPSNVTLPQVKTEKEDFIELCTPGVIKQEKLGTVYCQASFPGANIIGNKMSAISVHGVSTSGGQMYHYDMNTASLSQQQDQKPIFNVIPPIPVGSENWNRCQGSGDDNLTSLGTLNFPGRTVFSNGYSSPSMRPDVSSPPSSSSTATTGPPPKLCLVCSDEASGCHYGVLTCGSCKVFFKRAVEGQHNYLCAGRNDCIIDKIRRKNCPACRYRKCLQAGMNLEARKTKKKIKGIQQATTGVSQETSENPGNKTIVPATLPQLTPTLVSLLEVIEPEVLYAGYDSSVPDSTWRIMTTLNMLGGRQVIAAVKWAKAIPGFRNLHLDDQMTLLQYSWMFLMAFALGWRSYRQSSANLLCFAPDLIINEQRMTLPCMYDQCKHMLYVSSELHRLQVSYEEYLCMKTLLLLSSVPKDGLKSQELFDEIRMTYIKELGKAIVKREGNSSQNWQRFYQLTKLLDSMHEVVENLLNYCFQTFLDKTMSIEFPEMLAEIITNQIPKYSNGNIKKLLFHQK

As to `CCCCn1cc[n+](C)c1.[Cl][Fe-]([Cl])([Cl])[Cl]`, the outcome in test [1], in [3], in test [4] and in test [5] was inactive. Also, the Potency entry in [2], in [6], in [7], in test [8], in test [9] and in test [10] was “inactive” in each case. The Potency entry in test [11], in [12] and in test [13] was “inactive” throughout.
Regarding `O.O.O.O.O.O.O=S(=O)([O-])[O-].[Ni+2]`, the outcome in test [1], in test [3], in [4] and in test [5] was inactive. Besides, the Potency entry in test [2], in test [6], in test [7], in test [8], in [9] and in test [12] was “inactive” throughout. In addition, in [13], the Potency result was “inactive”. Also, in [11], the Potency is 26.1 µM (active).
Regarding `[O-][Cl+3]([O-])([O-])O`, the result in test [1], in [3], in test [4] and in [5] was inactive. Besides, the Potency entry in test [2], in test [6], in [7], in test [8], in test [10] and in [11] was “inactive” each time. Further, the Potency result in [14], in test [12] and in [13] was “inactive” in each case.
On to `CN(C)CCc1c[nH]c2ccccc12`, for which the result in [1], in [3], in [4] and in test [5] was inactive. Further, the Potency result in test [2], in [6], in test [8], in test [15], in [16] and in [9] was “inactive” in each case. The Potency entry in [14], in [12] and in [13] was “inactive” each time.
As for `BrCC(Br)(Br)Br`, the molecule was classed as inactive in test [1], in test [3], in test [4], in [5], in test [18] and in test [19]. For the same molecule, the Potency entry in test [2], in test [6], in [7], in [8], in test [9] and in [12] was “inactive” in each case. In addition, the Potency entry in test [17], in test [13] and in [20] was “inactive” each time.
Regarding `CC(Cc1ccc(O)cc1)NCC(O)c1cc(O)cc(O)c1` (centres undefined), the molecule was called inactive in [1], in test [3], in test [4] and in [5]. For the same molecule, the Potency entry in test [2], in test [6], in [8], in test [15], in [16] and in test [9] was “inactive” throughout. The Potency result in test [10], in test [14], in [12] and in test [13] was “inactive” in each case.
As to `CCC1(CC)C(=O)N=C(O)NC1=O`, the molecule was classed as inactive in test [1], in [3], in [4] and in [5]. Also, the Potency result in test [2], in test [6], in test [8], in [15], in test [16] and in test [10] was “inactive” each time. The Potency result in [11], in [14], in [12] and in test [13] was “inactive” in each case.
`COc1ccc(Cc2nccc3cc(OC)c(OC)cc23)cc1OC`: the fluorescence, % of fluorescein in test [1] was -0.0425% [at 18.6 µM]. The fluorescence, % of fluorescent control was -0.0156% [at 18.6 µM] in test [2], -0.0177% [at 18.6 µM] in test [4], 0.0281% [at 18.6 µM] in [6] and -0.0587% [at 18.6 µM] in [8]. Also, the activity change in test [3] is -0.0465% [at 18.6 µM]. The fluorescence, % of Rose Bengal in test [5] is -0.262% [at 18.6 µM]. The Potency result in test [9] and in test [12] was “inactive” throughout. In addition, the Potency in test [10] was 4.03 µM (active); in test [11], 9.02 µM (active); in [14], 7.17 µM (active); in [20], 9.02 µM (active). Moreover, the molecule was called inactive in test [18] and in test [19].
